# According to PubChem BioAssay AID485270 (The Scripps Research Institute Molecular Screening Center, 2010):
# Among all 330,000 compounds or so, about 5,800 (1.8%) were called active. Only a selection was taken, and actives are over-represented in it overall. Unmarked numbers belong to inactive results. Rule as the data show it: active = inhibition mostly above about 38% (no sharp cut-off); inactive = mostly below about 40%.
# Target: Orexin/Hypocretin receptor type 1 (Homo sapiens) (UniProt O43613)
# Sequence (O43613 whole entry, looked up): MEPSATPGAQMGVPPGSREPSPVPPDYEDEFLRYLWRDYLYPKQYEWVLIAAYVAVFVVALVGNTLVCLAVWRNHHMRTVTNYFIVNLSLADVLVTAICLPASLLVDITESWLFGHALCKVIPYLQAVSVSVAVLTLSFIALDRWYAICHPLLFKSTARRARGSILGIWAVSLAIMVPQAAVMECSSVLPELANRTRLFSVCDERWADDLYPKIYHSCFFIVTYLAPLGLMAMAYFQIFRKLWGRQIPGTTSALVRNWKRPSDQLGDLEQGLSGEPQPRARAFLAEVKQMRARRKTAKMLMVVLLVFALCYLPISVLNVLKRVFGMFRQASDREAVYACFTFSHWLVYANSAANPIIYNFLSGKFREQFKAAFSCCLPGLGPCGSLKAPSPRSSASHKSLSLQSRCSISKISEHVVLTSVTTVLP
# Test: blocks the human orexin 1 receptor (AID 485270);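 also: 0% = agonist challenge alone and 100% = reference antagonist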
# Details: OX1R-expressing cells, FRET antagonist read-out; at 6.6 µM; stronger effect = higher value
row,Structure (SMILES),inhibition
1,CC(=O)c1cccc(OCC(=O)OCC(=O)Nc2cc(S(=O)(=O)N3CCCCC3)ccc2C)c1,9.5%
2,O=C(Nc1cccnc1Cl)c1cc(-c2cccc(Cl)c2)on1,11.7%
3,CC(OC(=O)c1ccc([N+](=O)[O-])cc1)C(=O)NCC1CCCCC1 (stereo unspecified),18.2%
4,CCOc1ccccc1Nc1ccc2nonc2c1[N+](=O)[O-],20%
5,Cc1c(NC(=O)Nc2ccccc2Cl)sc(=S)n1C,12.2%
6,CC(C)(C)OC(=O)C[C@@H]1C/C=C\C[C@@H](CC(=O)N(CCO)Cc2ccccc2)C(=O)N[C@H](Cc2ccccc2)COC1=O,13.4%
7,O=C(O[C@@H]1[C@H](Cc2ccccc2)NS(=O)(=O)[C@H]2C[C@@H]3C=C[C@]12O3)c1ccccc1Br,52.4% (active)
8,O=C1[C@@H](c2ccccc2)[C@@H](c2ccccc2)N1c1cccnc1,26%
9,CN(C(=O)c1cccc(NC(=O)Cc2ccc([N+](=O)[O-])cc2)c1)C1CCC1,2.95%
10,Cc1cccc(OP(=O)(Nc2c(C)n(C)n(-c3ccccc3)c2=O)Oc2cccc(C)c2)c1,61.5% (active)
11,Cc1cccc([C@H]2[C@@H]3C=CC[C@@H](C)[C@@H]3C(=O)N2Cc2ccccc2)c1,23.4%
12,COc1ccc(CNc2nc3c(c(=O)[nH]c(=O)n3C)n2Cc2ccccc2)cc1,-5.7%
13,CCn1nnc2cc(C(=O)Nc3ccc(C(=O)OC(C)C)cc3)ccc21,16.8%
14,CN(CC(=O)NCCc1ccc(S(N)(=O)=O)cc1)CC(=O)Nc1ccc(F)c(F)c1F,-2.07%
15,CCN1C[C@@H]2[C@@H]3C(=O)N(Cc4ccccc4)C(=O)[C@@H]3[C@](Cc3ccccc3)(C(=O)OC)N2C1=NC1CCCCC1,5.88%
16,O=C1C(=O)N(CCN2CCOCC2)C(c2ccccn2)/C1=C(/O)c1ccc(Cl)cc1 (stereo unspecified),55.2% (active)
17,COc1cc(OC)cc(C(=O)NC(C(=O)N2CCC2)C(C)C)c1 (stereo unspecified),4.23%
18,CCCCOc1ccc(N(CC(=O)NC(C)C)C(=O)CCC(=O)Nc2ccccn2)cc1,4.64%
19,C=C(C)C(=O)Nc1cccc(C(C)=O)c1,8.59%

row,Structure (SMILES),inhibition
1,COC(=O)[C@]1(Cc2ccccc2)N[C@H](CN(C)S(=O)(=O)c2ccc(OC(F)(F)F)cc2)[C@@H]2C(=O)N(Cc3ccccc3)C(=O)[C@@H]21,5.26%
2,Cc1noc(C)c1NC(=O)Nc1ccc2c(c1)C(=O)N([C@H](C)CO)C[C@H](C)[C@@H](CN(C)C(=O)Nc1ccc(C(F)(F)F)cc1)O2,7.42%
3,COc1ccccc1CNC(=O)c1ccc(Cl)c(S(=O)(=O)N2CCCC2)c1,16.6%
4,COc1cc(/C=C2\Oc3ccc(C#Cc4ccc(O)cc4)cc3C2=O)cc(OC)c1,2.43%
5,CC1CC(=NNC(=O)C2COc3ccccc3O2)CC(C)(C)C1 (stereo unspecified),5.91%
6,COc1ccc(CCNC(=O)COC(=O)c2ncc(Cl)c(Cl)c2Cl)cc1OC,9.72%
7,C[C@H](NS(=O)(=O)c1ccc(Cl)cc1)C(=O)OCC(=O)N1CCOCC1,1.59%
8,CCn1c(C)nc2c1C(=O)c1ccccc1C2=O,99.7% (active)
9,COc1ccc(-c2csc(-c3cccs3)n2)cc1OC,11.9%
10,NCCN1CCN2C(=O)CN(C(=O)c3ccccc3)CC12 (stereo unspecified),6.95%
11,O=C(COC(=O)c1cccc(Cl)c1)NC(=O)NCc1ccccc1,4.12%
12,CC(C)Cc1nnc(NC(=O)CCc2ccccc2)s1,-12.6%
13,CCn1c(Cc2cccs2)nnc1SCC(=O)c1ccc(C)cc1,14.7%
14,O=C(O[C@H]1[C@H](Cc2ccccc2)NS(=O)(=O)[C@H]2C[C@@H]3C=C[C@]12O3)c1ccc([N+](=O)[O-])cc1,15.9%
15,Cc1[nH]n(-c2ccccc2)c(=O)c1/C=N/NC(=O)c1ccoc1C,17.4%
16,O=S(=O)(NCC1CN(S(=O)(=O)c2ccc3c(c2)OCCO3)C1)c1c(F)cccc1F,3.02%
17,Cc1cccc(OCC(=O)OCC(=O)Nc2ccc(Cl)cn2)c1,4.09%
18,Cn1nc(-c2ccc(Cl)cc2)c2cc(C(=O)NCc3ccco3)sc21,56.6% (active)
19,CC(NC(=O)COC(=O)c1ccc2ccccc2n1)c1ccccc1 (stereo unspecified),15.5%

row,Structure (SMILES),inhibition
1,COc1ccc(CNC(=O)C[C@H]2C[C@H](C(=O)N3CCOCC3)[C@@]3(C)c4[nH]c5cc(CCC(=O)N(C)C)ccc5c4CCN3C2=O)cc1OC,1.77%
2,Cc1nn(-c2ccc([N+](=O)[O-])cc2)c(N)c1-c1ccccc1,62.8% (active)
3,Cc1n[nH]c(=O)c2c(NC(=O)CSc3ccccc3F)oc(C)c12,15.6%
4,COc1cc(C(=S)N2CCOCC2)cc(OC)c1OC(=O)c1cc([N+](=O)[O-])c(C)c([N+](=O)[O-])c1,8.29%
5,O=C(Nc1ccc2nc3n(c(=O)c2c1)CCCC3)c1ccc(Cl)nc1,4.47%
6,Cc1ccc(C(=O)N/C(=C/c2ccc(-c3cccc([N+](=O)[O-])c3)o2)C(=O)NCCCN(C)C)cc1,63.9% (active)
7,O=C(NCCC1=CCCCC1)c1ccc(-n2cncn2)cc1,2.77%
8,C=CCn1c(SCc2c(C(=O)OC)sc(N)c2C(=O)OC)nnc1-c1ccc(Cl)cc1,45.4% (active)
9,COc1ccc(NC(=O)C2COc3ccccc3O2)cc1 (stereo unspecified),3.74%
10,COc1cccc(N=c2oc3c(C)ncc(CO)c3cc2C(N)=O)c1,84.6% (active)
11,CCC(C)(C)NC(=O)C(c1ccccn1)N(C(=O)c1csnn1)c1ccccc1 (stereo unspecified),6.1%
12,CC(=O)Nc1ccc(/C=N/NC(=O)c2cccs2)cc1,18.1%
13,Nc1cccnc1Sc1ccccc1,15.4%
14,O=C1CSc2ccc(C(=O)NCc3ccccn3)cc2N1,3.47%
15,COc1cccc(CC2(CO)CCCN(Cc3nc(-c4cccs4)oc3C)C2)c1 (stereo unspecified),45% (active)
16,COc1ccc(C)cc1-n1nnnc1SCc1nc2ccccc2c(=O)[nH]1,35.5%
17,N#CCCN(C(=O)COC(=O)c1ccc(S(=O)(=O)N2CCCCCC2)cc1)c1ccccc1,16.8%
18,O=C(NCCCN1CCOCC1)c1cn(-c2ccccc2)nc1-c1ccc(F)cc1,1.24%
